Assay outcomes (PubChem)
An excerpt weighted towards active compounds, which were near 4.3% of everything screened.
FGF22 binding = binders of recombinant human FGF22 by thermal shift | 1.5% of 340,000 active | activity (Tm shift, normalised), % at 9.99 µM | SYPRO orange fluorescence; percent of sucrose octasulfate shift, DMSO zero | AID 651658 | Q9HCT0;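 active = mean Tm shift, scaled 0 neutral to 100 positive control, at about 1.3% or above, every replicate too, limit read from the data; inconclusive = no clear call, values can overlap the other calls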
esBAF inh = blocks esBAF chromatin remodeling in mouse ES cells. Bmi1-luciferase knock-in reporter, 24 h; 100% = twice the neutral-well signal. reporter increase, % at 12.5 µM. 2% of 350,000 active. AID 602393; in the data active = activation above about 40%; inconclusive = no clear call, values can overlap the other calls;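 note: 0% = median of the plate's neutral control wells and 100% = double that signal; a rise in the Bmi1 reporter signal indicates esBAF inhibition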
AF4-AF9 inh = blocks AF4 peptide binding to human AF9. AlphaScreen, biotin-AF4 peptide binding to FLAG-AF9. inhibition, % at 10 µM. 0.47% of 350,000 active;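 active = every replicate reaching a set inhibition limit, whatever the replicate mean, cut at about 25% in these data; inconclusive = mean inhibition reaches that limit but some replicates miss it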;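 note: 0% = plate neutral control median and 100% = total signal loss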
Target sequence (P42568 whole entry, looked up): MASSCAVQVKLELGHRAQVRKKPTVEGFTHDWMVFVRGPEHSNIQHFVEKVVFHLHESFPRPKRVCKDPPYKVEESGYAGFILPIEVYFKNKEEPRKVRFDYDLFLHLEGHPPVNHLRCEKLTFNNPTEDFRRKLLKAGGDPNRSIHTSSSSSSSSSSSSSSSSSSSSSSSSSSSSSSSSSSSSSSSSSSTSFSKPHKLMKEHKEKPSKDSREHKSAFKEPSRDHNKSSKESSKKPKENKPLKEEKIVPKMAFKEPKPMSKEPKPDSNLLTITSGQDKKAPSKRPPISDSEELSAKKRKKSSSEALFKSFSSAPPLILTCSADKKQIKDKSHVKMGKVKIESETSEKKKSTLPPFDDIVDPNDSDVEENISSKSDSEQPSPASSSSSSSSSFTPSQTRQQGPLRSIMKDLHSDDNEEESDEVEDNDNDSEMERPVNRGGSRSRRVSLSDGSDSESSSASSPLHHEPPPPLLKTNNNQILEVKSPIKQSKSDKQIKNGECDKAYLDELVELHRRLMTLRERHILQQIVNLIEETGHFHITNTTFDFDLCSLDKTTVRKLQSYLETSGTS
Wnt bcat act = activates Wnt/beta-catenin signaling in a reporter cell assay. activator, plate reader. activation, % at 9.35 µM. 1.2% of 300,000 active; in the data active = activation above about 30%, passing the limit was not always enough; inconclusive = no clear call, values can overlap the other calls;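 note: 0% = neutral control wells and 100% = positive control wells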
SMARCA2 act = activators of SMARCA2 function | AID 652017 | MG213 cells, MMTV-luciferase reporter, dexamethasone, overnight | 1% of 370,000 active | activation, % at 9.1 µM; in the data active = activation above about 7.8%;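 note: 0% = vehicle wells and 100% = reference activator wells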
MITF TRPM1 HTS = increases MITF-driven TRPM1 promoter luciferase signal; AID 588334; 0.75% of 300,000 active; SK-MEL-5 TRPM1-promoter luciferase, 24 h; % of positive control, neutral wells = 0; activation, % at 12.5 µM;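 active = mean activation of at least 80% with every replicate also reaching 80%; inconclusive = mean reaches 80% but some replicate falls short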;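 note: 0% = neutral control wells and 100% = parthenolide positive control wells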
AlphaScreen intf = AlphaScreen signal interference counter-screen hit; AC50, µM (doses to about 12 µM), for inactives: at the top dose activity change, negative = inhibition; shares compounds with AF4-AF9 inh; 45% of 530 active; AID 720494; signal luminescence; cut-off not given, nearly all actives have AC50 up to about 14 µM
Active calls of the source: *; ? = inconclusive; . = no result given; ! = not active in a repeat.

SMILES | FGF22 binding | esBAF inh | AF4-AF9 inh | Wnt bcat act | SMARCA2 act | MITF TRPM1 HTS | AlphaScreen intf
C[C@H](CO)N1C[C@H](C)[C@@H](CN(C)Cc2ccc(Cl)c(Cl)c2)Oc2ccc(N(C)C)cc2CC1=O | -2 | 1 | 40* | . | . | . | -36%
O=C(NCc1ccc(Cl)cc1)c1ncn[nH]1 | 0 | -5 | 0 | 0 | -1 | -14 | .
COc1ccc2c3c(n(C)c2c1)[C@H](CO)NCC31CCN(Cc2ccccc2Cl)CC1 | 0 | . | 9 | . | . | . | .
Cc1c(C)n(Cc2ccccc2)c2ccc(C(=O)OCCN(C)C)cc12 | 0 | -9 | 28* | -1 | 0 | 40 | -29%
Cc1ccc2ccc(C(Nc3cccc(C(F)(F)F)c3)c3cccnc3)c(O)c2n1 (stereo not drawn) | 0 | 6 | 33* | -1 | -2 | -11 | -17%
COc1cccc(-c2sc3ccccc3c2-c2ccc(OCCN(C)C)cc2)c1 | -1 | -85 | 29* | -2 | -1 | -20 | 0%
COc1ccc(OC)c(C2=NOC(C(=O)Nc3c(C)n(C)n(-c4ccccc4)c3=O)C2)c1 (stereo not drawn) | 0 | -3 | -8 | -1 | -2 | -5 | 5%
O=C(NCc1ccco1)c1ccc(S(=O)(=O)N2CCCCCC2)cc1 | 0 | 9 | -38 | -1 | -1 | -1 | .
COC(=O)c1ccc(CSc2nnc(-c3c[nH]c4ccccc34)n2C)o1 | 0 | 1 | 3 | -1 | -1 | 0 | .
CCCNC(=O)C[C@@H]1CC[C@@H]2[C@@H](COc3ccc(NC(=O)Nc4ccccc4)cc3C(=O)N2C)O1 | 0 | -3 | . | . | . | . | .
COc1ccc(CN2CC3(C2)CN(Cc2ccc4c(c2)OCO4)[C@H](CO)c2[nH]c4cc(OC)ccc4c23)cc1 | . | . | 36* | . | . | . | -28%
CC(C)N1CCN(c2ccc(OCC3COC(Cn4cncn4)(c4ccc(Cl)cc4Cl)O3)cc2)CC1 (stereo not drawn) | 0 | . | 20 | -1 | -3 | 1 | -31%
C[C@@H]1CCCCO[C@@H](CN(C)C(=O)Nc2ccc(F)cc2)[C@@H](C)CN([C@@H](C)CO)C(=O)c2cc(NC(=O)CCC(F)(F)F)ccc2O1 | 0 | -1 | -3 | . | . | . | .
C[C@@H]1CN([C@@H](C)CO)C(=O)c2cc(NC(=O)Nc3ccccc3)ccc2O[C@@H]1CN(C)S(=O)(=O)c1cccs1 | 0 | -1 | -7 | . | . | . | .
C[C@@H]1CCCCO[C@@H](CN(C)C(=O)Cc2ccccc2)[C@H](C)CN([C@H](C)CO)C(=O)c2cc(NC(=O)c3ccccc3)ccc2O1 | 1 | 12 | -5 | . | . | . | .
N#C/C(C(N)=O)=c1/ccc2c(c1)N1C3=C(CCCC3)CC3CCCCC31N=2 (stereo not drawn) | . | -23 | 85* | 12 | 3 | . | 2.7µM*
CN=c1scc(-c2ccccc2F)n1/N=C(\C)c1cccnc1 | 43 | . | 37* | 19 | 2 | 17 | -31%
CN(C)CCCNC(=O)c1ccc(-c2cc(O)c3ncccc3c2)cc1 | 0 | -2 | 87* | -5 | 3 | 3 | 1.8µM*
Cn1cc(C(=O)N/N=C/c2c(O)ccc3ccccc23)ccc1=O | 0 | . | 24 | -5 | -2 | -69 | -11%
CN(C)c1ccc(C(CN)c2c[nH]c3ccccc23)cc1 (stereo not drawn) | 42 | 39* | 30* | -8 | 0 | 15 | -33%
Cc1cc(N=Nc2ccc(Cl)cc2)cc(CN2CCOCC2)c1O | 0 | 1 | 30* | 1 | -4 | -1 | -34%
CS(=O)(=O)N1CCCCN2[C@H](C1)[C@H](c1ccc(C#Cc3ccccn3)cc1)[C@@H]2CO | 0 | . | 32* | . | . | . | -16%
CC(C)(C)C1=CC(=Nc2ccccc2N)C=C(C(C)(C)C)C1=O | 0 | 4 | 73* | -1 | 6 | -7 | 2.7µM*
Cc1ccccc1-c1nn(-c2ccc(F)cc2F)cc1CNCC(C)O (stereo not drawn) | 0 | -3 | 0 | -2 | -2 | 20 | .
O=C(Nc1ccc(NC(=O)C2CC2)cn1)c1ccccc1 | 0 | -27 | -1 | 15 | 3 | -4 | .
SMILES | FGF22 binding | esBAF inh | AF4-AF9 inh | Wnt bcat act | SMARCA2 act | MITF TRPM1 HTS | AlphaScreen intf
C[C@@H]1CN([C@H](C)CO)C(=O)c2cc(-c3cccnc3)cnc2O[C@@H]1CN(C)C(=O)C1CCC1 | 0 | -1 | -3 | . | . | . | .
CN(C)CC(=O)Nc1ccc2c(c1)[C@@H]1C[C@@H](CC(=O)NCc3ccncc3)O[C@@H](CO)[C@@H]1O2 | 0 | -2 | -2 | . | . | . | .
CCCCCc1cc(=O)oc2c(C(CCN3CCCC3)c3ccc(N(C)C)cc3)c(OC)cc(OC)c12 (stereo not drawn) | -1 | -29 | 57* | -11 | 1 | -78 | 7µM*
NCCc1c(-c2ccccc2)n(-c2ccccc2)c2ccccc12 | 43 | . | 47* | -1 | -4 | -53 | 14µM*
O=C(C[C@H]1C[C@@H]2c3cc(NC(=O)C4CCC4)ccc3O[C@@H]2[C@@H](CO)O1)NCc1ccccc1F | 0 | 12 | -2 | . | . | . | .
COc1ncccc1-c1nnn(-c2ccccc2Br)n1 | 0 | 22 | -3 | 16 | 5 | 16 | .
COCCN=c1scc(-c2ccco2)n1/N=C/c1ccc(O)c(O)c1O | 0 | 14 | 33* | 12 | -1 | 6 | -6%
COc1ccc2c3c([nH]c2c1)[C@H](CO)N(C(=O)c1ccccn1)CC31CCN(C(=O)C2CCCCC2)CC1 | 0 | . | 1 | . | . | . | .
CN(C)C(=O)c1ccc(-c2ccc([C@@H]3[C@H]4CN(S(C)(=O)=O)CCCCN4[C@H]3CO)cc2)cc1 | 0 | . | -8 | . | . | . | .
CN(C)CCNc1nc2sc3c(c2c(=O)n1CCc1ccccc1)CCCCC3 | 0 | . | 31* | -3 | 4 | . | -8%
O=C(CNCc1ccco1)Nc1ccc(N2CCCCCC2)cc1 | 0 | . | 29* | 1 | -2 | 3 | -37%
COc1ccccc1C#Cc1ccc2c(c1)[C@H]1[C@H](CCN1C(=O)c1ccncc1)[C@@H](CO)N2 | . | . | 51* | . | . | . | 8µM*
COc1ccc(C(CCNCc2ccc(N(C)C)cc2)c2ccccc2OC)cc1 (stereo not drawn) | 0 | -4 | 51* | -2 | -2 | . | 4.7µM*
COc1ccccc1-c1cc(C(=O)N2CCN(c3ccc(F)cc3)CC2)no1 | . | 5 | . | 3 | 1 | 4 | .
CCOC(=O)c1c(C)n(-c2ccc(C)cc2)c2ccc(OCC(O)CNCCCO)cc12 (stereo not drawn) | 0 | . | 27* | -10 | -2 | -68 | -19%
Cc1cccc(NC2=C(NCCO)C(=O)c3ccccc3C2=O)c1 | 0 | . | 49* | 3 | -1 | -22 | -26%
Cc1ccc2nc(-c3ccccn3)c(NC3CCCC3)n2c1 | 0 | -2 | 32* | 3 | 6 | 18 | -21%
C[C@@H]1CN([C@H](C)CO)S(=O)(=O)c2ccc(C#C[C@@H](C)O)cc2O[C@H]1CN(C)Cc1ccncc1 | 0 | -1 | 2 | . | . | . | .
CCC[C@@H](CN1CCC[C@H]1CN1C(N)=NC[C@@H]1Cc1ccccc1)N1C[C@@H](Cc2ccccc2)N(CCc2ccc(Cl)c(Cl)c2)C1=N | . | -22 | 30* | 1 | -1 | 11 | -9%
Cc1noc(C)c1S(=O)(=O)N(C)C[C@@H]1Oc2ccc(NC(=O)NC(C)C)cc2CC(=O)N([C@@H](C)CO)C[C@H]1C | 0 | 1 | 3 | . | . | . | .
